Data as given in the supplement of paper PMC11732987, “Enantioselective OTUD7B fragment discovery through chemoproteomics screening and high-throughput optimisation” (Communications Chemistry, 2025).

How the values were obtained:
Assay in all cases: log2 ratio of Biotin-Ahx-Ub-VS probe labelling (fragment/DMSO); higher = less target engagement (more negative = stronger competition), active = hit call of the paper (q ≤ 0.05, log2 ratio ≤ -1)
Settings in all cases: compound concentration: 200 uM; treatment time: 3 h
USP42 = biological target: T1, USP42 (UniProt Q9H9J4)
T1 sequence (whole entry): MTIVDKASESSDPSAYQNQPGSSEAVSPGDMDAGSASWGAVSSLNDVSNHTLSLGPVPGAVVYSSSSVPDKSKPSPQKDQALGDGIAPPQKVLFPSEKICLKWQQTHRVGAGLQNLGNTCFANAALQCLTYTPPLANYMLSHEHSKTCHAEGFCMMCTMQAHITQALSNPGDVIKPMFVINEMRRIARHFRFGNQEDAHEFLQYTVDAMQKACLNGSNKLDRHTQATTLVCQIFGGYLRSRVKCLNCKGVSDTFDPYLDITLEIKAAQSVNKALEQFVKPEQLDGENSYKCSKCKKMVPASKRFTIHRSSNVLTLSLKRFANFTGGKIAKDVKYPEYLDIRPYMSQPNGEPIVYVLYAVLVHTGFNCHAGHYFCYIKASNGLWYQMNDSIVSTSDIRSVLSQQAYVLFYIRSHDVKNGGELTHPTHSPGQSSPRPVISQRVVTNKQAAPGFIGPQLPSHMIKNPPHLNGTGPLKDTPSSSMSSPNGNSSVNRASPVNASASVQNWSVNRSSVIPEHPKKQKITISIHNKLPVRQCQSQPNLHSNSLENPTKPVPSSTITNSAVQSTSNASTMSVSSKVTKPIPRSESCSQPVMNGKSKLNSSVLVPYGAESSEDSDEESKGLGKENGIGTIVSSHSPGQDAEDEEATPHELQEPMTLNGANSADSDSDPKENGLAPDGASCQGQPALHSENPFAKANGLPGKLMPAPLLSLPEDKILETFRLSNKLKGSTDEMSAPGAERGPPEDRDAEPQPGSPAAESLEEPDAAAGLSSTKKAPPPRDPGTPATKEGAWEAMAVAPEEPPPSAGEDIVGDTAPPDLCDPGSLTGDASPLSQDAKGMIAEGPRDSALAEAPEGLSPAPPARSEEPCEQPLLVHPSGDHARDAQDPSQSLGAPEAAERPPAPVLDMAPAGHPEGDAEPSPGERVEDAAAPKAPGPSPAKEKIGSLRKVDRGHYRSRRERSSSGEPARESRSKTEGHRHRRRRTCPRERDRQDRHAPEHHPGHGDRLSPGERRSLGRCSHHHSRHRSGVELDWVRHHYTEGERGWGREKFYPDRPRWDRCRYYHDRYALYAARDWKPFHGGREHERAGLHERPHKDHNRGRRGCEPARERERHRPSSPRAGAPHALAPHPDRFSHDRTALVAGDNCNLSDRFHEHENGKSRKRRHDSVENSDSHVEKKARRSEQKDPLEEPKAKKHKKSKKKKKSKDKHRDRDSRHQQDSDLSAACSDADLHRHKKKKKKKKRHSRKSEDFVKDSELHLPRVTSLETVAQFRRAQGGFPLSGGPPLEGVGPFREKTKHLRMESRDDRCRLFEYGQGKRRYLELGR
In short: (§1)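 HEK293T lysate, 495 µg per sample in Tris/CHAPS/IGEPAL buffer with protease inhibitors, was treated in triplicate with fragment at 200 µM or vehicle for 3 h and then with Biotin-Ahx-Ub-VS at 0.5 µM final for 1 h. Labelled DUBs were NeutrAvidin-enriched, digested with LysC and trypsin, and run by diaPASEF LC-MS/MS. Spectronaut label-free quantities were global-median-normalised, and values are average log2 fragment/vehicle ratios by unpaired t-test on proteins with ≥2 unique peptides.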

USP46 = USP46 (UniProt P62068)
Sequence of USP46 (P62068 whole entry): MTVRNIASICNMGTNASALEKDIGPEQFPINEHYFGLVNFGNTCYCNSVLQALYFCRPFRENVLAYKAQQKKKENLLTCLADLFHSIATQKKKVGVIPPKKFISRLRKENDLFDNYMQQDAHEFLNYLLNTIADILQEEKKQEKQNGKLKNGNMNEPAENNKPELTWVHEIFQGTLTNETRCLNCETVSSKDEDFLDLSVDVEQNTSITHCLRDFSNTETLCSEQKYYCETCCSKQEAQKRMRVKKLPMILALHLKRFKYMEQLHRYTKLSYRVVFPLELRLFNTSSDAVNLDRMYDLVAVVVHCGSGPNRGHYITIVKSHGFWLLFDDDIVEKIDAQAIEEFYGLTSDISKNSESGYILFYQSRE
In short: as §1

USP47 = biological target: T2, USP47 (UniProt Q96K76)
T2 sequence (whole entry): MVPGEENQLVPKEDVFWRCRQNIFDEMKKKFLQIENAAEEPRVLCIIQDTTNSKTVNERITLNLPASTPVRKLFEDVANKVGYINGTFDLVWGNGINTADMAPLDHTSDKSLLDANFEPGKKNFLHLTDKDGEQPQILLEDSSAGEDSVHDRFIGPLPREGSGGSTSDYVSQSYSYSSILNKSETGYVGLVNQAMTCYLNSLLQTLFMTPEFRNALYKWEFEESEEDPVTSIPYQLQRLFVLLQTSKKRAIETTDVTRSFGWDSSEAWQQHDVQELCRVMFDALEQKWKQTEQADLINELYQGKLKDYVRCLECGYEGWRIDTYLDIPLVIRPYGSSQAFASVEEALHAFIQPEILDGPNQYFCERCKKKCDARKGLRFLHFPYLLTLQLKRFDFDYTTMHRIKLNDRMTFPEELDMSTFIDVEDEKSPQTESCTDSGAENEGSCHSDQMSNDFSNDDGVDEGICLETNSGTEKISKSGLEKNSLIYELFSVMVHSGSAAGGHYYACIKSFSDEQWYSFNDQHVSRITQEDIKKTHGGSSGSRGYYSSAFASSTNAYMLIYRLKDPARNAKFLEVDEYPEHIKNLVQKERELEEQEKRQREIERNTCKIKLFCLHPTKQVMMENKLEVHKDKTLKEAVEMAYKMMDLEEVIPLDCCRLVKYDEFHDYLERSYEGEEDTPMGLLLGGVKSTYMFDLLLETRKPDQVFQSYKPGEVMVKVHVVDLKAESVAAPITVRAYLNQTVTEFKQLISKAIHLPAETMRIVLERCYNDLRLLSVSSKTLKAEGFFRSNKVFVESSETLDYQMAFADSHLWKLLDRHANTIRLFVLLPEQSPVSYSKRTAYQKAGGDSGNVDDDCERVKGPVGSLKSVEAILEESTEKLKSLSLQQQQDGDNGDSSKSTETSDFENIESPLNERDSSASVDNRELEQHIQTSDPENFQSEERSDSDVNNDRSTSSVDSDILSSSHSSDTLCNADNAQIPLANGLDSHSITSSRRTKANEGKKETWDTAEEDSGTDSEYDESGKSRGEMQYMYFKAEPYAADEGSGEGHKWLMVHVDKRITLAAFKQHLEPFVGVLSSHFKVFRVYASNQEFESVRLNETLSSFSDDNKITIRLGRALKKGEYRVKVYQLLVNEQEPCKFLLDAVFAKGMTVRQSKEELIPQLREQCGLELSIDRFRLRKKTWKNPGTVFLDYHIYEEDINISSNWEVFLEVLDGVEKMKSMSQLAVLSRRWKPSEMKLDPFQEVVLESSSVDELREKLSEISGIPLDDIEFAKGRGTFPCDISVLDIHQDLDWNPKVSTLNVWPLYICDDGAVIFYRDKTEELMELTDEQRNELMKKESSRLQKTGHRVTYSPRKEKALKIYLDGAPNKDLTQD
In short: as §1

USP48 = biological target: T3, USP48 (UniProt Q86UV5)
T3 sequence (whole entry): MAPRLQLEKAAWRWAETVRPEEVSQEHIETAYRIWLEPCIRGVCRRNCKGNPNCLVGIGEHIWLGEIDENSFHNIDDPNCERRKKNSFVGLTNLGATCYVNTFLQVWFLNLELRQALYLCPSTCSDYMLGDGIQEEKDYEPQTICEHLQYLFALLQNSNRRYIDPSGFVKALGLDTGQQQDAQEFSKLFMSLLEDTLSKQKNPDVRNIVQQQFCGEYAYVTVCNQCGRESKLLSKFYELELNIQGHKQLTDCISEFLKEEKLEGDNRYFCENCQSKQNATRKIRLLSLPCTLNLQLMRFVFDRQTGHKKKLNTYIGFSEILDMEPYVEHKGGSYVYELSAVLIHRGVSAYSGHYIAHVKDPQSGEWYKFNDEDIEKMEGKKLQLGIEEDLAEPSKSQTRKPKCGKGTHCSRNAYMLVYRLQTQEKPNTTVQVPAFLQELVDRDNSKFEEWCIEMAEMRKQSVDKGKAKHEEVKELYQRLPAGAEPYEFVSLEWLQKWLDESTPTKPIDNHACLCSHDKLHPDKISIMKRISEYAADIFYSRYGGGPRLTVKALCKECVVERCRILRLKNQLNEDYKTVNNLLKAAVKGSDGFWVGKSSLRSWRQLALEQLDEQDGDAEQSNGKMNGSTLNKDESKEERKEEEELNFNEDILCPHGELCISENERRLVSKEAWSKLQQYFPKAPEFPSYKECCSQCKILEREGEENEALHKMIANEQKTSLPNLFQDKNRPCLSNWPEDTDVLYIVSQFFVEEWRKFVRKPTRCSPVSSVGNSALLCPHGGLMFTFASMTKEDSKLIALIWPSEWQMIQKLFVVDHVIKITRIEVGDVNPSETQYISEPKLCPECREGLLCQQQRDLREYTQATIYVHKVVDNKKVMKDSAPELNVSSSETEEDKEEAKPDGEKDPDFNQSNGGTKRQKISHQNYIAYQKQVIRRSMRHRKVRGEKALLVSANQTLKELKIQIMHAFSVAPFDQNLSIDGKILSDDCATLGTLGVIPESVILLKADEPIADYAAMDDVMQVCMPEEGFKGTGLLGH
In short: as §1

USP5 = biological target: T4, USP5 (UniProt P45974)
T4 sequence (whole entry): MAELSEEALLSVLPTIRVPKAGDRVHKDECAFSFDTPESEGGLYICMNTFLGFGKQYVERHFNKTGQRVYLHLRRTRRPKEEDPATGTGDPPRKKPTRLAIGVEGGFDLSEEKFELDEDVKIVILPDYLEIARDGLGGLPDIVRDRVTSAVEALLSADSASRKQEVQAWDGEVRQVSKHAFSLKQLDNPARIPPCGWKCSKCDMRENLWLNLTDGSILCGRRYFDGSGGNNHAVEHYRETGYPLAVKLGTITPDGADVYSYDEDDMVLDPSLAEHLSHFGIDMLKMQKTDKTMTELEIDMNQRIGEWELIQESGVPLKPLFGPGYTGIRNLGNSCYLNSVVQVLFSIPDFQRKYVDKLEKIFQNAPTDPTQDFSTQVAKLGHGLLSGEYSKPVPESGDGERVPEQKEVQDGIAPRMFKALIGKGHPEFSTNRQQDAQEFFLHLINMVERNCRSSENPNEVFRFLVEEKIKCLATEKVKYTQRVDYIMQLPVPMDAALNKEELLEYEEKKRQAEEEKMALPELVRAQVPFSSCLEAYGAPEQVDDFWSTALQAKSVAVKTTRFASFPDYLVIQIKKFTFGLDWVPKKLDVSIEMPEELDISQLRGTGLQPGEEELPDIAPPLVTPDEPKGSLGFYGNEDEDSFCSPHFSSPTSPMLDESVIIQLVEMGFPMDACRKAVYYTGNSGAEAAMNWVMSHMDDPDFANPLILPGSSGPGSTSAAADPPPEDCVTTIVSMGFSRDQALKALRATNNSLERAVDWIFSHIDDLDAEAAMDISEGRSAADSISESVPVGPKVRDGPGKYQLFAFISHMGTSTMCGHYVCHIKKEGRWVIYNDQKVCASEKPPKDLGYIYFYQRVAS
In short: as §1

USP54 = USP54 (UniProt Q70EL1)
Sequence of USP54 (Q70EL1 whole entry): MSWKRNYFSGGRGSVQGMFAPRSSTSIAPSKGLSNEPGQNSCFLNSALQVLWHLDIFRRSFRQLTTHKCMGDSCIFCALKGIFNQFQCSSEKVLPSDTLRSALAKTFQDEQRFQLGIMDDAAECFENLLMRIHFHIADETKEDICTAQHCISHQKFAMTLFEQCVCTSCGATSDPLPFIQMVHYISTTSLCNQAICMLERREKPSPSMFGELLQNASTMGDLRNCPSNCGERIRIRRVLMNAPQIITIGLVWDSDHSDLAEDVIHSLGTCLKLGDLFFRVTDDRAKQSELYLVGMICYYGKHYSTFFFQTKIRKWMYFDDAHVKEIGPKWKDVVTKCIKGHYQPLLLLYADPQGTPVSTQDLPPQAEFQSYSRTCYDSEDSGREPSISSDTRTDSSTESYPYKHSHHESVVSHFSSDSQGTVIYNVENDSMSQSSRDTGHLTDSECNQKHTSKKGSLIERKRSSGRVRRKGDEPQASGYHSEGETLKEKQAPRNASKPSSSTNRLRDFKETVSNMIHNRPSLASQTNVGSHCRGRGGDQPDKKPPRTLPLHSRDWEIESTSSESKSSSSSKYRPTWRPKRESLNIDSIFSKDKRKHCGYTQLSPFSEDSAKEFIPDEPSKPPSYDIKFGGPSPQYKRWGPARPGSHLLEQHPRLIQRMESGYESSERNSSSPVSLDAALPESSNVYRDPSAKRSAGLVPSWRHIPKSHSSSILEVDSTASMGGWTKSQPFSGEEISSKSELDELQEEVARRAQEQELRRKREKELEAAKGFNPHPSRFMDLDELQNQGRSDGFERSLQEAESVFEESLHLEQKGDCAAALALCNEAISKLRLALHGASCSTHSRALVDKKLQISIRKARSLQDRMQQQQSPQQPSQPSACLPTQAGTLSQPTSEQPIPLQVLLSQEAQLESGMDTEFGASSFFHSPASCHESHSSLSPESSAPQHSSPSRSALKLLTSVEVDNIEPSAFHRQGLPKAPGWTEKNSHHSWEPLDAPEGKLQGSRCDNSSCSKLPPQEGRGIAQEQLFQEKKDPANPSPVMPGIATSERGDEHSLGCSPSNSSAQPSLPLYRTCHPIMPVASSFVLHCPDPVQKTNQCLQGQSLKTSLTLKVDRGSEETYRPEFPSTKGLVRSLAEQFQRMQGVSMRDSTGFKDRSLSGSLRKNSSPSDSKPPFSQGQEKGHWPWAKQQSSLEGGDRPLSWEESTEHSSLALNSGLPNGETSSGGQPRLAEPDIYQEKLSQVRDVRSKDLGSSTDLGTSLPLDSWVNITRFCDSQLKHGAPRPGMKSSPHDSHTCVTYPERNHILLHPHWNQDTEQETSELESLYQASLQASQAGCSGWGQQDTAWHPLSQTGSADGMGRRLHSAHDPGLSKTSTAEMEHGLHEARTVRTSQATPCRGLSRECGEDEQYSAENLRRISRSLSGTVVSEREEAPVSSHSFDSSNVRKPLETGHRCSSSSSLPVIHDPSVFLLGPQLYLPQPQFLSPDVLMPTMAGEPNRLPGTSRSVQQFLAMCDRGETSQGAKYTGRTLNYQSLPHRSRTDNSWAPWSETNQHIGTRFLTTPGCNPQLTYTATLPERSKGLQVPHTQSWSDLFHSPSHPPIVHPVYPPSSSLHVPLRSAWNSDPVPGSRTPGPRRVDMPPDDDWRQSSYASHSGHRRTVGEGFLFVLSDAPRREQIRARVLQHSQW
In short: as §1

USP7 = USP7 (UniProt Q93009)
In short: as §1

USP8 = biological target: T5, USP8 (UniProt P40818)
T5 sequence (whole entry): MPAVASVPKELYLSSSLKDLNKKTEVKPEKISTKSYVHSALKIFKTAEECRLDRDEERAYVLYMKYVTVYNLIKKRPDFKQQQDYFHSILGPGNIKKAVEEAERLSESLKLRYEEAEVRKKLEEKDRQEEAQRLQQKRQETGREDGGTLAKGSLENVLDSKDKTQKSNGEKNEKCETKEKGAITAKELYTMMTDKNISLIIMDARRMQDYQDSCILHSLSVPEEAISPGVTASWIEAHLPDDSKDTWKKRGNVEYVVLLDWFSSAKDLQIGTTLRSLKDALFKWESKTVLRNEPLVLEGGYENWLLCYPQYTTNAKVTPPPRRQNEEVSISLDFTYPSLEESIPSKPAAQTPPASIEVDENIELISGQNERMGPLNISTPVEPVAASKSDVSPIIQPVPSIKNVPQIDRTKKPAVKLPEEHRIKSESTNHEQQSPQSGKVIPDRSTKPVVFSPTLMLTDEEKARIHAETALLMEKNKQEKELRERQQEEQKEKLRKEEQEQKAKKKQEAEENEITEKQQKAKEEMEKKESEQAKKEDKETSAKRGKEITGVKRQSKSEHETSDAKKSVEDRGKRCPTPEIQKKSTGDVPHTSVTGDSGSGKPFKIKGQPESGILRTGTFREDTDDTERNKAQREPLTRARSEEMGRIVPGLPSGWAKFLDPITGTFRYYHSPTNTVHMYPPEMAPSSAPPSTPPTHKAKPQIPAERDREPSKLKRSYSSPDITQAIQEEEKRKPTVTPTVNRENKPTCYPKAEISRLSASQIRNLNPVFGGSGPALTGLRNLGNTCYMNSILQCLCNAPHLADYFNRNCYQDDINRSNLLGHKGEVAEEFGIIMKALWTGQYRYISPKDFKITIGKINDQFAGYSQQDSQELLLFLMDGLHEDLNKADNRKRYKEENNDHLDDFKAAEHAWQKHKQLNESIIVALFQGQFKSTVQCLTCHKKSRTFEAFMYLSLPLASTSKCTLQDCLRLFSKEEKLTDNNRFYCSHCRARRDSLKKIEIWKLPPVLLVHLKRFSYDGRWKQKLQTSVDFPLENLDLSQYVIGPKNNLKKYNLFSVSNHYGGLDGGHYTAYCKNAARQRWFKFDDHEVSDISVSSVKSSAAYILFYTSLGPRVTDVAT
In short: as §1

USP9X = USP9X (UniProt Q93008)
Sequence of USP9X (Q93008 whole entry): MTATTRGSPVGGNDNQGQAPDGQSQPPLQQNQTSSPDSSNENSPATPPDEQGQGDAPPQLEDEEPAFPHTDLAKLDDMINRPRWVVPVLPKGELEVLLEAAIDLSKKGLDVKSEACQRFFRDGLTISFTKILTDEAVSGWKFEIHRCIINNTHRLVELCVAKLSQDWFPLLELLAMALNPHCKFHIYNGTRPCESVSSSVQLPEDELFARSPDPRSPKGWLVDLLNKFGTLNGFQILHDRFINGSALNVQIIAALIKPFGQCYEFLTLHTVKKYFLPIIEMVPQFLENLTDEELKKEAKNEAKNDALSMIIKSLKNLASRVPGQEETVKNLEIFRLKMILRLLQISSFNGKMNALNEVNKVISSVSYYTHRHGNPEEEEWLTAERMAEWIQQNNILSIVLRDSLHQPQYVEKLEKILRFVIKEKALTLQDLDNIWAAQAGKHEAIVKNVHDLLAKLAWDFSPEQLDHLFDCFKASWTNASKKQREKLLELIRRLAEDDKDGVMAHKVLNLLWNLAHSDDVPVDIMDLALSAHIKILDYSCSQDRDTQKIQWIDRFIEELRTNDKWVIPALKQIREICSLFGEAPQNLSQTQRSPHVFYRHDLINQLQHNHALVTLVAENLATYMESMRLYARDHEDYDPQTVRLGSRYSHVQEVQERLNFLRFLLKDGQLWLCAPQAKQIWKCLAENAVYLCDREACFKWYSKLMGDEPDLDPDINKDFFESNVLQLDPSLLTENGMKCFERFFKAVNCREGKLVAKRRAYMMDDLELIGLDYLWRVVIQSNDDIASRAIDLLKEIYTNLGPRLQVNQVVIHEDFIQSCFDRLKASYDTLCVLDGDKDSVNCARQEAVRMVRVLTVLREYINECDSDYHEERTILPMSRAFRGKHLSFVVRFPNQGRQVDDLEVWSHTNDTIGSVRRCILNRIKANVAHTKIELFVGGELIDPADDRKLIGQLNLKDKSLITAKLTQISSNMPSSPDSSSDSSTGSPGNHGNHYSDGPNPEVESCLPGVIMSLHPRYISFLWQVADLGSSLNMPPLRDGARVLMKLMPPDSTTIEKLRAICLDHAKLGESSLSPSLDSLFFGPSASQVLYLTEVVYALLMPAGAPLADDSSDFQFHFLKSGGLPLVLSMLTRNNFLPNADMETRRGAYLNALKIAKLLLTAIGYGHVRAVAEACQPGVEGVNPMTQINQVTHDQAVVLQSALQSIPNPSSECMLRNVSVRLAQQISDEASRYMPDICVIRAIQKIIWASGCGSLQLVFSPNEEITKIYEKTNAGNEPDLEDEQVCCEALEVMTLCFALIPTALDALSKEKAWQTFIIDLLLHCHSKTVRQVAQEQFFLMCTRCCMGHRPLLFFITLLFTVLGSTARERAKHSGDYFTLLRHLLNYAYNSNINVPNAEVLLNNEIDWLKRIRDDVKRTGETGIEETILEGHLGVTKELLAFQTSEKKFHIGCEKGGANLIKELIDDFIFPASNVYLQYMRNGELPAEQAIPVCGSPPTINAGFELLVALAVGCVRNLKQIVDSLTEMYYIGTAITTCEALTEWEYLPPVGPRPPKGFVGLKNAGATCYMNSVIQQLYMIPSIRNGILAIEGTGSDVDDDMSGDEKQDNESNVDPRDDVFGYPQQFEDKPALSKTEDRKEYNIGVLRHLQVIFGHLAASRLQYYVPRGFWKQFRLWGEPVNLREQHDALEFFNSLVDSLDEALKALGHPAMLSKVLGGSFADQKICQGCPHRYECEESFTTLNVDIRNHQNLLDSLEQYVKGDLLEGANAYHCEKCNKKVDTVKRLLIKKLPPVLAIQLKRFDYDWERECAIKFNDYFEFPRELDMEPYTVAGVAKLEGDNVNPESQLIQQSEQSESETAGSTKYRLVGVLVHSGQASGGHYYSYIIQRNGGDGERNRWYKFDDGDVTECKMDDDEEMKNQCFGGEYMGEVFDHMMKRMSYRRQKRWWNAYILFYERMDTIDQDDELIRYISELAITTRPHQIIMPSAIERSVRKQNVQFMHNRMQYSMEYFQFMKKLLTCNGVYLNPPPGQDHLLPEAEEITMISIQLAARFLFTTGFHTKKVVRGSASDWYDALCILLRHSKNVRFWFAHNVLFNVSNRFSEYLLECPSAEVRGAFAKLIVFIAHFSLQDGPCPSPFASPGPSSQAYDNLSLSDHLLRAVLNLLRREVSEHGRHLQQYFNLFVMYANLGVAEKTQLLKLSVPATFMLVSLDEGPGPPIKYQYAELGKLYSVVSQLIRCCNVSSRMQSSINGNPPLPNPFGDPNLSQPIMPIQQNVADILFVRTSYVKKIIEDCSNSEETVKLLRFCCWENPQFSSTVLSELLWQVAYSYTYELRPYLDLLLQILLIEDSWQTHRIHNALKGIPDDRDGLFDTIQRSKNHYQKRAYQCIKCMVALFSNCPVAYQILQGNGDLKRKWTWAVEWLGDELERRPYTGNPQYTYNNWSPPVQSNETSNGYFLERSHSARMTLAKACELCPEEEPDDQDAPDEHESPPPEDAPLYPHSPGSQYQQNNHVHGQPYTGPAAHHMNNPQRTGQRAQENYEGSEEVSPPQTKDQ
In short: as §1

UniProt O00487 = biological target: UniProt O00487
Sequence of UniProt O00487 (O00487 whole entry): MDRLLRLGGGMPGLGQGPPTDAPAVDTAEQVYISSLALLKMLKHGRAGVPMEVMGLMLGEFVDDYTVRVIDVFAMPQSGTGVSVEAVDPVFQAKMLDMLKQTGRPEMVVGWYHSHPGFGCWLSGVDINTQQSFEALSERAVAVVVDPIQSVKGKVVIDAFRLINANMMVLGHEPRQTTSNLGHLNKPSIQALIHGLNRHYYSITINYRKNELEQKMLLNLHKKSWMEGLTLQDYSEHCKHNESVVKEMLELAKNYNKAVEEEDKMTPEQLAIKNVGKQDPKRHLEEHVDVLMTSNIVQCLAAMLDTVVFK
In short: as §1

Measured: log2 ratio of Biotin-Ahx-Ub-VS probe labelling

COc1cc(Cl)c(C)cc1NC(=O)CCl
inactive: USP42 -0.591 | USP46 -0.0884 | USP47 -0.965 | USP48 -0.36 | USP5 -0.267 | USP54 0.718 | USP7 -0.373 | USP8 -0.251 | USP9X -0.645 | UniProt O00487 -0.246

O=C(CCl)Nc1ccc2c(c1)OC(F)(F)O2
active: USP47 -1.16
inactive: USP42 -0.384 | USP46 -0.0942 | USP48 -0.476 | USP5 0.218 | USP54 0.684 | USP7 -0.296 | USP8 -0.29 | USP9X -0.301 | UniProt O00487 0.0325
